Platelet DG rel: modulates dense granule release in human platelets. human platelet-rich plasma, SFLLRN dense granule ATP release, luminescence. inhibition, %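 (compounds screened at 7.5 µM in platelet-rich plasma)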. 300,000 tested, 0.22% active. AID 1663;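 active = mean replicate score, as percent of positive control, at or above 50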
PfM18AAP inh: PfM18AAP enzyme inhibition. recombinant PfM18AAP, H-Glu-NHMec fluorogenic cleavage. inhibition, % at 7.35 µM. 290,000 tested, 1.2% active. AID 1822;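 active = inhibition above the campaign mean inhibition over all tested compounds plus 3 SD, cut at about 28% in these data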
Rce1 inhib: inhibitors of yeast Ras-converting enzyme | Q03530 | yeast membranes, quenched prenylated peptide cleavage fluorescence | calls only | 290,000 tested, 0.27% active | AID 2563;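 active = fall in fluorescence gain of 50% or more versus controls, with final raw signal at or below 3038400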
Target sequence (Q03530 whole entry, looked up): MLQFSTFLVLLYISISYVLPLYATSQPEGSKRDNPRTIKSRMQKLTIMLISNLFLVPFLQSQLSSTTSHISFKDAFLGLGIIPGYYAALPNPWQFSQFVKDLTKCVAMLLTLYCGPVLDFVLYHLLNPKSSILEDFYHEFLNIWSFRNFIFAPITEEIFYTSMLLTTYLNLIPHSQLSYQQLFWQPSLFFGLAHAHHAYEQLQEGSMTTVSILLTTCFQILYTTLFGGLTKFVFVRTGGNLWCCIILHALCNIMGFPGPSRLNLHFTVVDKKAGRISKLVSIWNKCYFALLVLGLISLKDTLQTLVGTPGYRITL
Exocytosis inh: blocks lytic granule exocytosis | inhibition, % at 10 µM | 360,000 tested, 0.66% active | TALL-104 LAMP-1 surface exposure, flow cytometry; cells stimulated with thapsigargin and PMA;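 active = inhibition above about 55%, limit read from the data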
ABHD5 PLIN5 PPI: ABHD5-PLIN5 protein interaction inhibition. Split G. princeps luciferase complementation, luminescence, 4 h. 360,000 tested, 0.78% active. inhibition, % at 4 µM. Q00G26+Q8WTS1;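 active = inhibition above the mean inhibition across every tested compound plus 3 SD, cut at about 22% in these data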
Each line names hits and unclear results; the compound was inactive in the other large screens. A selection: hits, their analogues and other compounds. The true share with any hit is near 2.6%.

Cc1c(C)n(Cc2ccccc2)c2ncnc(NCCN(C)C)c12	none
Cc1ccsc1C1C(C#N)=C(N)OC2=C1C(=O)CCC2 (configuration not stated)	none
O=C(O)c1ccccc1OC(C(=O)Nc1cc(Cl)cc(Cl)c1)c1ccccc1 (configuration not stated)	none
COc1ccc(Cc2ccccc2C(=O)O)cc1	none (no result: Platelet DG rel, PfM18AAP inh, Rce1 inhib)
CCN1CCCC1CNC(=O)c1ccc2c(c1)NC(=O)/C(=C\c1ccc(C)cc1)S2 (configuration not stated)	Exocytosis inh 61
COc1ccc(C(=O)Oc2ccc3oc(=O)sc3c2)cc1	ABHD5 PLIN5 PPI 23
CCOc1ccc(C(=S)N2CCCC2)cc1	none
Cc1ccccc1CNC(=O)c1ccccc1NS(C)(=O)=O	none
CC1=NN(c2nc(N)nc(/C(C#N)=C/c3ccc([N+](=O)[O-])o3)n2)C(C)(C)C1	Exocytosis inh 83 (no result: Platelet DG rel, PfM18AAP inh, Rce1 inhib)
CCOC(=O)c1ccc(NC(=O)c2nc(SC)ncc2Cl)cc1	none
O=C(O)C1CCCC2CN3CCc4c([nH]c5ccccc45)C3C(O)C21 (configuration not stated)	PfM18AAP inh 28
CC(OC(=O)/C=C/c1ccco1)C(=O)Nc1cccc([N+](=O)[O-])c1 (configuration not stated)	none
COc1ccc(N2CSC3=C(C#N)C(c4cccc(OC)c4OC)CC(=O)N3C2)cc1 (configuration not stated)	PfM18AAP inh 28
O=C(CSc1n[nH]c(-c2ccc(S(=O)(=O)N3CCCCC3)cc2)n1)Nc1nccs1	Rce1 inhib active
Cn1c(SCc2n[nH]c(=S)n2-c2ccccc2)nnc1-c1ccccc1	PfM18AAP inh 30
CCSc1cc(C)nc2c(-c3ccc(Cl)cc3)c(C)nn12	none
O=C(NC1CCCCC1)C(c1ccc(Cl)cc1)N(C(=O)c1cnccn1)c1ccc2c(c1)OCO2 (configuration not stated)	none
COc1ccccc1-c1nc(S(=O)(=O)c2ccccc2)c(N2CCOCC2)o1	ABHD5 PLIN5 PPI 22
C=CCn1c(-c2ccccc2)n[nH]c1=S	none
CCc1ccccc1-n1c(-c2ccncc2)n[nH]c1=S	PfM18AAP inh 30
COc1ccc(C(=O)Nc2ccc3[nH]ccc3c2)cc1	Platelet DG rel 58 (no result: PfM18AAP inh)
COC(=O)c1c(NC(=O)c2cccc(S(=O)(=O)N3CCN(C)CC3)c2)sc(C)c1C	none (no result: PfM18AAP inh)
C/C(=N\Nc1cc(C)nc(NCc2ccccc2)n1)c1cccc([N+](=O)[O-])c1	Exocytosis inh 94
O=C(Nc1ncn[nH]1)c1cc([N+](=O)[O-])ccc1Cl	PfM18AAP inh 30
CCc1ccc(/C=N/NC(=O)c2cc(-c3cccc([N+](=O)[O-])c3)n[nH]2)cc1	Exocytosis inh 76
CC1N(O)C(c2ccc(Cl)cc2Cl)N(O)C1(C)C (configuration not stated)	Platelet DG rel 68
O=C(OCCN1CCCC1)C1(c2ccccc2)CCCC1	none
CN(C)CCOC(=O)C1(c2ccccc2)CCCC1	Platelet DG rel 66
CN(C)CCNC(=O)COc1ccc(C23CC4CC(CC(C4)C2)C3)cc1	ABHD5 PLIN5 PPI 23
Cc1cc(C)c(C)c(S(=O)(=O)N2CCC(C(=O)NCc3cccs3)CC2)c1C	none (no result: Platelet DG rel, PfM18AAP inh, Rce1 inhib)
Cc1ccccc1NC(=O)/C=C/c1ccc([N+](=O)[O-])s1	ABHD5 PLIN5 PPI 29
O=[N+]([O-])c1ccccc1-c1ccc(C(=S)N2CCCCC2)o1	Exocytosis inh 65
O=C1c2c(O)cc(O)cc2O[C@H](c2ccc(O)c(O)c2)[C@H]1O	PfM18AAP inh 79
Nc1cccc2c(=O)c3ccccc3[nH]c12	PfM18AAP inh 29
CCOC(=O)c1cc2cc([N+](=O)[O-])ccc2oc1=O	Platelet DG rel 58.6
C/C(=N\NC(=O)c1ccncc1)c1cccc(NC(=O)c2ccc(C(C)(C)C)cc2)c1	none
O=C(Nc1ccc(OC(F)(F)F)cc1)Nc1cccc([N+](=O)[O-])c1	none
COc1ccccc1/C=C/C=C1\Oc2c(ccc(O)c2CN2CCN(CCO)CC2)C1=O	none
CCN1C(=O)/C(=C/C=C2/Sc3ccccc3N2CCO)SC1=S	none
Cc1cc(/C=C2/SC(=S)N(c3ccc([N+](=O)[O-])cc3)C2=O)c(C)n1-c1cccnc1	Exocytosis inh 58
NC(=S)N/N=C/c1ccc(-c2cc(Cl)cc(Cl)c2)o1	none
COCCN1C(=O)N[C@@H](c2cccc(C(F)(F)F)c2)[C@@H](C(=O)OC)[C@H]1C	none (no result: PfM18AAP inh)

Compound activity as filed in PubChem BioAssay.
